Results as given in the supplement of paper PMC10849652.
Targets with a hit are over-represented here; the source holds about 8,800 in all. About 0.5% of all pairs of compound and target were hits.

Columns and labels:
Assay in all cases: log2 fold change, soluble protein after heating vs DMSO (PISA); higher = thermal stabilisation; K562 lysate, 10 uM; active = over 0.2 and 3.5 SD of the protein, either way, in both replicates (recomputed)
lapatinib = compound: CS(=O)(=O)CCNCc1ccc(-c2ccc3ncnc(Nc4ccc(OCc5cccc(F)c5)c(Cl)c4)c3c2)o1 [lapatinib]
How it was run: (§1)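 Thermal stability, expressed as log-two fold change relative to solvent controls, is given from duplicates. Crude K562 extract in PBS pH 7.4 with 1 mM MgCl2, at 1 mg/mL protein, was treated with 10 μM compound for 30 min and heated in aliquots for 3 min across 48°C-58°C. After pooling, adjustment to 0.5% NP-40 at 4°C and centrifugation at 21,000xg for 90 min, supernatant protein was measured by TMTpro 16plex LC-MS/MS with channel sums equalised.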

pictilisib = compound: CS(=O)(=O)N1CCN(Cc2cc3nc(-c4cccc5[nH]ncc45)nc(N4CCOCC4)c3s2)CC1 [pictilisib]
How it was run: as §1

crizotinib = compound: C[C@@H](Oc1cc(-c2cnn(C3CCNCC3)c2)cnc1N)c1c(Cl)ccc(F)c1Cl [crizotinib]
How it was run: as §1

[1] = compound: C[C@H](C1=CC=C(C=C1)C(=O)NC2=C3C=CNC3=NC=C2)N
How it was run: as §1

duvelisib = compound: C[C@H](Nc1ncnc2nc[nH]c12)c1cc2cccc(Cl)c2c(=O)n1-c1ccccc1 [duvelisib]
How it was run: as §1

gandotinib = compound: Cc1cc(Nc2cc(CN3CCOCC3)c3nc(C)c(Cc4ccc(Cl)cc4F)n3n2)n[nH]1 [gandotinib]
How it was run: as §1

tozasertib = compound: Cc1cc(Nc2cc(N3CCN(C)CC3)nc(Sc3ccc(NC(=O)C4CC4)cc3)n2)n[nH]1 [tozasertib]
How it was run: as §1

doramapimod = compound: Cc1ccc(-n2nc(C(C)(C)C)cc2NC(=O)Nc2ccc(OCCN3CCOCC3)c3ccccc23)cc1 [doramapimod]
How it was run: as §1

bafetinib = compound: Cc1ccc(NC(=O)c2ccc(CN3CC[C@H](N(C)C)C3)c(C(F)(F)F)c2)cc1Nc1nccc(-c2cncnc2)n1 [bafetinib]
How it was run: as §1

[2] = compound: Cc1cccc(CC(=O)N2CCc3c2ccc(-c2cn(C)c4ncnc(N)c24)c3F)n1
How it was run: as §1

dasatinib = compound: Cc1nc(Nc2ncc(C(=O)Nc3c(C)cccc3Cl)s2)cc(N2CCN(CCO)CC2)n1 [dasatinib]
How it was run: as §1

[3] = compound: Cn1cc(-c2ccc3c(c2)CCN3C(=O)Cc2cccc(C(F)(F)F)c2)c2c(N)ncnc21
How it was run: as §1

quisinostat = compound: Cn1cc(CNCC2CCN(c3ncc(C(=O)NO)cn3)CC2)c2ccccc21 [quisinostat]
How it was run: as §1

[4] = compound: NC(=O)Nc1cc(-c2cccc(F)c2)sc1C(=O)N[C@H]1CCCNC1
How it was run: as §1

[5] = compound: NC(=O)c1cnc(N[C@@H]2CCCC[C@@H]2N)nc1Nc1cccc(-n2nccn2)c1
How it was run: as §1

[6] = compound: NC1(c2ccc(-c3nc4ccn5c(=O)[nH]nc5c4cc3-c3ccccc3)cc2)CCC1
How it was run: as §1

nilotinib = compound: Cc1cn(-c2cc(NC(=O)c3ccc(C)c(Nc4nccc(-c5cccnc5)n4)c3)cc(C(F)(F)F)c2)cn1 [nilotinib]
How it was run: as §1

[7] = compound: Cc1nc(Nc2n[nH]c3c2CN(C(=O)N[C@H](CN(C)C)c2ccccc2)C3(C)C)c2sccc2n1
How it was run: as §1

[8] = compound: Cc1ncc(-c2ccnc(Nc3ccc(S(C)(=O)=O)cc3)n2)n1C(C)C
How it was run: as §1

tipifarnib = compound: Cn1cncc1[C@@](N)(c1ccc(Cl)cc1)c1ccc2c(c1)c(-c1cccc(Cl)c1)cc(=O)n2C [tipifarnib]
How it was run: as §1

Measured: log2 fold change

CCDC85B (UniProt Q15834)
Sequence of UniProt Q15834 (Q15834 whole entry, looked up): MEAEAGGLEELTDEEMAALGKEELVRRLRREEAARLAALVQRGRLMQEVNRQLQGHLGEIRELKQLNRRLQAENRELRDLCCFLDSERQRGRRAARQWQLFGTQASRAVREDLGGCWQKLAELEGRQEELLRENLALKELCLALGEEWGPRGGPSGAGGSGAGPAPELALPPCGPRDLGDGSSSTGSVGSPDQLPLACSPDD
inactive: lapatinib 0 | pictilisib -0.042 | crizotinib 0.006 | [1] -0.016 | duvelisib 0.081 | gandotinib -0.032 | tozasertib 0.248 | doramapimod 0.098 | bafetinib 0.054 | [2] 0.011 | dasatinib 0.066 | [3] -0.034 | quisinostat 0.086 | [4] 0.044 | [5] -0.225 | [6] 0.188

BAHCC1 (UniProt Q9P281)
Sequence of UniProt Q9P281 (Q9P281 whole entry, looked up): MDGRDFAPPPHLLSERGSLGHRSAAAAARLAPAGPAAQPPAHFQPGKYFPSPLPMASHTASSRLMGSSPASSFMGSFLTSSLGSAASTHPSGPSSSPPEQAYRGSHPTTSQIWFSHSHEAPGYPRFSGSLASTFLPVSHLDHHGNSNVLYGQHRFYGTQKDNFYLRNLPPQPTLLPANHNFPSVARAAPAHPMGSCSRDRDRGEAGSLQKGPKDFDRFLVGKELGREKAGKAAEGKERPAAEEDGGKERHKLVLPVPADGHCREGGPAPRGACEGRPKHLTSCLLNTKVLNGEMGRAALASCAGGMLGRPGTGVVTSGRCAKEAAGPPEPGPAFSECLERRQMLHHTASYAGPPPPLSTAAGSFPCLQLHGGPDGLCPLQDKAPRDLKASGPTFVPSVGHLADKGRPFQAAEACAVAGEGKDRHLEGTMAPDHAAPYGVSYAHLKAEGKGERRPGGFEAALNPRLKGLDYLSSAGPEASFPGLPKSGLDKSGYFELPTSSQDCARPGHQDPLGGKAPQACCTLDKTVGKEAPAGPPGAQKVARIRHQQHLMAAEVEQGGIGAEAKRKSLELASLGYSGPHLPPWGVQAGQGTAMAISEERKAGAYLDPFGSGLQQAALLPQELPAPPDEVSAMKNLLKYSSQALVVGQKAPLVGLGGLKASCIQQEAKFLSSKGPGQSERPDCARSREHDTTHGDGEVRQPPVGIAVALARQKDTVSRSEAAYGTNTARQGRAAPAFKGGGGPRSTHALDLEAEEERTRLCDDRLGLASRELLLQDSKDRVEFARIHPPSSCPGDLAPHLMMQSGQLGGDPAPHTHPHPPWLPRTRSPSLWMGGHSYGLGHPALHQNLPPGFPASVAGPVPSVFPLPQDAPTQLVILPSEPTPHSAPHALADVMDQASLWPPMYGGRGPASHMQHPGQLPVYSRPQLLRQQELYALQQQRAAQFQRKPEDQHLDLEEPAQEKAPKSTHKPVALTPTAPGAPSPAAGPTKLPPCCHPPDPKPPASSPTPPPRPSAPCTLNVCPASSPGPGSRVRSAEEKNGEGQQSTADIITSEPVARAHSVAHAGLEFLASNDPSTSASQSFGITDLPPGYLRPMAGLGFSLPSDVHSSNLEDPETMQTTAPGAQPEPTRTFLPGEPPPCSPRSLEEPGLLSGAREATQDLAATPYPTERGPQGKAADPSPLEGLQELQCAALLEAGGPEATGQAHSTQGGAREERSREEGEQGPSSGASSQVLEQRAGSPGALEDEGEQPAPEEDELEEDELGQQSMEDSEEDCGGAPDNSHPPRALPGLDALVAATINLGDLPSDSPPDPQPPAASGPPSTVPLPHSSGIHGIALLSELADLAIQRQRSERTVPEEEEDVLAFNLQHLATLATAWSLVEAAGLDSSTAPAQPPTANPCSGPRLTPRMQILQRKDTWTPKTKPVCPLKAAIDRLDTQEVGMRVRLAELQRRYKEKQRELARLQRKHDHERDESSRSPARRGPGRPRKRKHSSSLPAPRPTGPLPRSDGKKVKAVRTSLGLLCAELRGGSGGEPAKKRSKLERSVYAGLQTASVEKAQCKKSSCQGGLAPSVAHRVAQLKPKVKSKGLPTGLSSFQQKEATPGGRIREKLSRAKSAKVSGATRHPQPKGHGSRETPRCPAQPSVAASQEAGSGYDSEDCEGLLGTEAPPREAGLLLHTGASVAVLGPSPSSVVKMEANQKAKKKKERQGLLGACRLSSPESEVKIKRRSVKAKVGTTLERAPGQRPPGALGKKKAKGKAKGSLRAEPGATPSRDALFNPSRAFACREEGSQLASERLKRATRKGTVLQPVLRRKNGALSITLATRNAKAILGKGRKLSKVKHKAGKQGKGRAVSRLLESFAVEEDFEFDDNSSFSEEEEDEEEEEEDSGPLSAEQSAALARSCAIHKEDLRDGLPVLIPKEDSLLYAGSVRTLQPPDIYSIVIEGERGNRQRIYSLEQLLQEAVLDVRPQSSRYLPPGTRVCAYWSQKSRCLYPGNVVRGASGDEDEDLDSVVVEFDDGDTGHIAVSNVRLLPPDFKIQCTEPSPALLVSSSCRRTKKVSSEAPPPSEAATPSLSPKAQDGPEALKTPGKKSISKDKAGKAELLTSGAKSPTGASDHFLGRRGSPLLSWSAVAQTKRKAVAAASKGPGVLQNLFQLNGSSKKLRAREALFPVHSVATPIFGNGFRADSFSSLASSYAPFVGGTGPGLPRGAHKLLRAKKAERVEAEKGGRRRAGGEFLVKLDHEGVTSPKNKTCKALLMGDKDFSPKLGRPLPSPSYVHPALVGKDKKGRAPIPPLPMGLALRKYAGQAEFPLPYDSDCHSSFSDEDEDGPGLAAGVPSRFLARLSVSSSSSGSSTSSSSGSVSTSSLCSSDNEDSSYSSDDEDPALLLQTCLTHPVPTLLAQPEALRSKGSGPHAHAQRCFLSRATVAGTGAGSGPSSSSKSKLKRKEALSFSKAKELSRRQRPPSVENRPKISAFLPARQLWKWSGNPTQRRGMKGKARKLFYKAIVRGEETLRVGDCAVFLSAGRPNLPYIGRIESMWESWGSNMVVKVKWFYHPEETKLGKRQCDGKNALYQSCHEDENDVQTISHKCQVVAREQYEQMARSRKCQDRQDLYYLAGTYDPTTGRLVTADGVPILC
active: [1] -0.956
inactive: lapatinib -0.117 | crizotinib -0.191 | duvelisib 0.002 | gandotinib 0.006 | tozasertib 0.052 | doramapimod 0.137 | [2] 0.234 | nilotinib -0.191 | [7] 0.019 | dasatinib -0.144 | [8] -0.141 | [3] -0.039 | quisinostat -0.328 | tipifarnib 0.031 | [4] -0.053 | [5] 0.021 | [6] 0.07

CAPNS1 (UniProt U3KPR7)
inactive: lapatinib -0.052 | pictilisib -0.083 | bafetinib -0.194 | nilotinib -0.166 | [7] -0.416 | [8] 0.226 | tipifarnib 0.161 | [5] -0.214

BOLA2 (UniProt Q9H3K6)
Sequence of UniProt Q9H3K6 (Q9H3K6 whole entry, looked up): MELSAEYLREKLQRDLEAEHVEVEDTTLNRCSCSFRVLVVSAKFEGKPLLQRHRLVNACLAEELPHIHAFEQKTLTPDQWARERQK
active: [1] 0.46
inactive: lapatinib -0.038 | pictilisib -0.035 | crizotinib 0.02 | duvelisib 0.03 | gandotinib -0.088 | tozasertib 0.069 | doramapimod 0.033 | bafetinib 0.094 | [2] -0.064 | nilotinib 0.039 | [7] -0.036 | dasatinib -0.002 | [8] -0.021 | [3] 0.009 | quisinostat 0.063 | tipifarnib 0.01 | [4] -0.042 | [5] -0.013 | [6] 0.096

C16orf70 (UniProt Q9BSU1)
Sequence of UniProt Q9BSU1 (Q9BSU1 whole entry, looked up): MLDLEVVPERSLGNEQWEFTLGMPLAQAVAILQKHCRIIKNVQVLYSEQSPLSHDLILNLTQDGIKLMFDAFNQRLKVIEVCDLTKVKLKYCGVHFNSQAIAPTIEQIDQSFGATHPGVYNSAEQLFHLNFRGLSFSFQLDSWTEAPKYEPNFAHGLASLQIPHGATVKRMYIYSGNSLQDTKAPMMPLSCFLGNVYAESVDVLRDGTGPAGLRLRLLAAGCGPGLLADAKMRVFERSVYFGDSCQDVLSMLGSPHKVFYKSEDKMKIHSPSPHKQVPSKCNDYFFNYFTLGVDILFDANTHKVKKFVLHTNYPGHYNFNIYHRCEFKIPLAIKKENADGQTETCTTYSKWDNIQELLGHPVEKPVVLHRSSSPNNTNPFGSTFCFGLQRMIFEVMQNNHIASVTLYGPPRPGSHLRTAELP
inactive: lapatinib -0.002 | pictilisib -0.076 | crizotinib 0.058 | duvelisib -0.013 | tozasertib 0.018 | doramapimod 0.116 | bafetinib -0.045 | dasatinib 0.042 | [3] -0.091 | quisinostat 0.036 | [4] -0.005 | [5] -0.001 | [6] 0.009

CDC25C (UniProt P30307)
Sequence of UniProt P30307 (P30307 whole entry, looked up): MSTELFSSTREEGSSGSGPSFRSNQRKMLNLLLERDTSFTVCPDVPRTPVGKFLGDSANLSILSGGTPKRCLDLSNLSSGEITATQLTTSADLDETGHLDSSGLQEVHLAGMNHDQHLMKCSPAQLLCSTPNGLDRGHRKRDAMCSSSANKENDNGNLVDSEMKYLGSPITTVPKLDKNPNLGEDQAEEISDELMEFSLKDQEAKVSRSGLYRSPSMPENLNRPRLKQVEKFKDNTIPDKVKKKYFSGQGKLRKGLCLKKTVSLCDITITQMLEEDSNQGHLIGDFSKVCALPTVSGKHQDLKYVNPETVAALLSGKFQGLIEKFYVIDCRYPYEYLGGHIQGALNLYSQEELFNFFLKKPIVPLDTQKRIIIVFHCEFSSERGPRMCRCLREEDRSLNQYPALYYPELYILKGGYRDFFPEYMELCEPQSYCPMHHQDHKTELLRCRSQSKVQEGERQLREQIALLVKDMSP
inactive: lapatinib -0.118 | pictilisib -0.025 | [1] -0.049 | duvelisib -0.021 | gandotinib -0.109 | tozasertib 0.03 | doramapimod -0.003 | bafetinib 0.038 | [2] 0.013 | nilotinib 0.039 | [7] -0.037 | dasatinib 0.042 | [8] -0.048 | [3] 0.004 | quisinostat 0.056 | tipifarnib -0.004 | [4] 0.025 | [5] 0.015 | [6] 0.05

CEP295 isoform 3 (UniProt Q9C0D2)
active: [1] -0.365
inactive: lapatinib -0.038 | pictilisib 0.057 | crizotinib 0.004 | gandotinib 0.058 | tozasertib 0.111 | doramapimod 0.059 | bafetinib 0.031 | [2] 0.072 | nilotinib 0.016 | [7] 0.046 | [8] 0.006 | quisinostat 0.017 | tipifarnib 0.062 | [4] -0.038 | [5] 0.14 | [6] 0.046

C6orf120 (UniProt Q7Z4R8)
Sequence of UniProt Q7Z4R8 (Q7Z4R8 whole entry, looked up): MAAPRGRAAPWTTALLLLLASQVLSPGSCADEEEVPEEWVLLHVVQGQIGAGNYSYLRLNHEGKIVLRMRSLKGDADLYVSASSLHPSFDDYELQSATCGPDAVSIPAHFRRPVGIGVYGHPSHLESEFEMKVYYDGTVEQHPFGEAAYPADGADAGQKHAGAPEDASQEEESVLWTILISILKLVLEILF
inactive: lapatinib -0.113 | pictilisib 0.032 | [1] -0.03 | duvelisib -0.036 | gandotinib -0.037 | bafetinib 0.045 | [2] -0.169 | dasatinib -0.007 | [3] 0.147 | [5] 0.017 | [6] 0.041

C8orf37 (UniProt Q96NL8)
Sequence of UniProt Q96NL8 (Q96NL8 whole entry, looked up): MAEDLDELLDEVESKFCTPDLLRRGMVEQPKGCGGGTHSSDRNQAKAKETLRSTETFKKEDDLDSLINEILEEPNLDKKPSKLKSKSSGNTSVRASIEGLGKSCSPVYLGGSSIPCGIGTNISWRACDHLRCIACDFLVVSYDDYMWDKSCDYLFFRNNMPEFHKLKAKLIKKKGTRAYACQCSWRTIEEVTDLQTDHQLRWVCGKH
inactive: lapatinib -0.095 | pictilisib 0.006 | crizotinib 0.043 | duvelisib 0.046 | gandotinib -0.06 | tozasertib 0.006 | doramapimod 0.043 | bafetinib 0.09 | [2] 0.238 | dasatinib 0.083 | [3] 0.056 | quisinostat 0.004 | [4] -0.01 | [5] 0.298 | [6] 0.029
active: [1] -0.559

BTK isoform 2 (UniProt Q06187)
Sequence of UniProt Q06187 (Q06187 whole entry, looked up): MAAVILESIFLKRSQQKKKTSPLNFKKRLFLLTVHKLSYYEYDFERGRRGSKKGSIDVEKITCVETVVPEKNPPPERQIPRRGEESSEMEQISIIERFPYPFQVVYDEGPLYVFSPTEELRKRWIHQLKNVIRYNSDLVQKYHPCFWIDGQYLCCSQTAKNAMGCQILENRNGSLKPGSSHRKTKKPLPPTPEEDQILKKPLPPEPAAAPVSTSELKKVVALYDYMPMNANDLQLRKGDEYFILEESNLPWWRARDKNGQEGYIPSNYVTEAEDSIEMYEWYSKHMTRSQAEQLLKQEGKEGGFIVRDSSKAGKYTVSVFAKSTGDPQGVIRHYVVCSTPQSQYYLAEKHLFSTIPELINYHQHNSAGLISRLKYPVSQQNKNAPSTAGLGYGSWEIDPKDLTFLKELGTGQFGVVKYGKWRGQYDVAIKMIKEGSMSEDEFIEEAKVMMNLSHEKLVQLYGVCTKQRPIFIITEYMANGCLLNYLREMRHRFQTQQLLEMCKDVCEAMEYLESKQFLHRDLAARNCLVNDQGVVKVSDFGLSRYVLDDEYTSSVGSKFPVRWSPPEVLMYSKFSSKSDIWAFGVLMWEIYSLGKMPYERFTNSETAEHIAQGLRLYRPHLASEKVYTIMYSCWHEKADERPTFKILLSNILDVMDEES
inactive: lapatinib -0.015 | pictilisib -0.041 | [1] -0.148 | duvelisib 0.018 | gandotinib 0.101 | tozasertib -0.012 | doramapimod 0.031 | bafetinib -0.043 | [2] 0.178 | nilotinib 0.016 | [7] -0.002 | [8] 0.015 | [3] -0.005 | quisinostat -0.05 | tipifarnib -0.021 | [5] 0.032 | [6] -0.049
active: [4] 0.294
